In PubChem BioAssay (NCATS):
Results filed as inconclusive are left out. A call without a number means that no potency is given here. More than one record can exist for a structure, and the calls need not agree. Calls of active or inactive are those of the source. Unless noted, the call rests on the fitted dose curve; in most records, active means well fitted curve in the direction sought with a large enough effect; inconclusive means small, poorly fitted or top-dose-only effect, or another doubt; inactive means no such curve, though single readings can be large; an effect the other way counts as inactive or inconclusive.

Tests used:
[1] = biological target: Atrial natriuretic peptide receptor 1 (Homo sapiens) (UniProt P16066); assay: Natriuretic polypeptide receptor (hNpr1) antagonism - Pilot CMLD screen (AID 1347052; calls by dose curve;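 further: HEK293 cells with hNpr1 stimulated by hNppA peptide at 0.1 nM; cGMP level read as GloSensor luciferase luminescence after agonist stimulation; series mostly up to about 9.2 µM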)
[2] = qHTS for Inhibitors of Plasmodium falciparum (DD2) proliferation (AID 504314); further: potency means the concentration at half of the fitted maximal effect;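 on activity, negative = inhibition: parasite DNA measured by SYBR Green fluorescence after red cell lysis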
Outline: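 Quantitative HTS growth inhibition: SYBR Green I binding to parasite DNA after 72 h drug exposure of infected erythrocytes (0.3% parasitemia, 2.5% hematocrit). Signals normalized per plate to inhibitor and vehicle wells.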

[3] = qHTS for Inhibitors of Plasmodium falciparum (GB4) proliferation (AID 504315); further: nearly all actives have a fitted effect of over 50% in size; further: potency means the concentration at half of the fitted maximal effect
Outline: (§1)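 Erythrocytes infected with P. falciparum line (0.3% parasitemia, 2.5% hematocrit final) incubated with compounds 72 h at 37 °C, 5% CO2; SYBR Green lysis buffer added, fluorescence read next day. Normalized to 0.29 uM artemisinin and DMSO.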

[4] = qHTS for Inhibitors of Plasmodium falciparum (7G8) proliferation (AID 504316); further: nearly all actives have a fitted effect of over 65% in size; further: potency means the concentration at half of the fitted maximal effect
Outline: as §1

[5] = qHTS for Inhibitors of Plasmodium falciparum (HB3) proliferation (AID 504318); further: potency means the concentration at half of the fitted maximal effect; nearly all actives have a fitted effect of over 60% in size
Outline: as §1

[6] = qHTS for Inhibitors of Plasmodium falciparum (CP250) proliferation (AID 504320)
Outline: as §1

Chain of Atrial natriuretic peptide receptor 1 (Homo sapiens) (P16066 whole entry, looked up): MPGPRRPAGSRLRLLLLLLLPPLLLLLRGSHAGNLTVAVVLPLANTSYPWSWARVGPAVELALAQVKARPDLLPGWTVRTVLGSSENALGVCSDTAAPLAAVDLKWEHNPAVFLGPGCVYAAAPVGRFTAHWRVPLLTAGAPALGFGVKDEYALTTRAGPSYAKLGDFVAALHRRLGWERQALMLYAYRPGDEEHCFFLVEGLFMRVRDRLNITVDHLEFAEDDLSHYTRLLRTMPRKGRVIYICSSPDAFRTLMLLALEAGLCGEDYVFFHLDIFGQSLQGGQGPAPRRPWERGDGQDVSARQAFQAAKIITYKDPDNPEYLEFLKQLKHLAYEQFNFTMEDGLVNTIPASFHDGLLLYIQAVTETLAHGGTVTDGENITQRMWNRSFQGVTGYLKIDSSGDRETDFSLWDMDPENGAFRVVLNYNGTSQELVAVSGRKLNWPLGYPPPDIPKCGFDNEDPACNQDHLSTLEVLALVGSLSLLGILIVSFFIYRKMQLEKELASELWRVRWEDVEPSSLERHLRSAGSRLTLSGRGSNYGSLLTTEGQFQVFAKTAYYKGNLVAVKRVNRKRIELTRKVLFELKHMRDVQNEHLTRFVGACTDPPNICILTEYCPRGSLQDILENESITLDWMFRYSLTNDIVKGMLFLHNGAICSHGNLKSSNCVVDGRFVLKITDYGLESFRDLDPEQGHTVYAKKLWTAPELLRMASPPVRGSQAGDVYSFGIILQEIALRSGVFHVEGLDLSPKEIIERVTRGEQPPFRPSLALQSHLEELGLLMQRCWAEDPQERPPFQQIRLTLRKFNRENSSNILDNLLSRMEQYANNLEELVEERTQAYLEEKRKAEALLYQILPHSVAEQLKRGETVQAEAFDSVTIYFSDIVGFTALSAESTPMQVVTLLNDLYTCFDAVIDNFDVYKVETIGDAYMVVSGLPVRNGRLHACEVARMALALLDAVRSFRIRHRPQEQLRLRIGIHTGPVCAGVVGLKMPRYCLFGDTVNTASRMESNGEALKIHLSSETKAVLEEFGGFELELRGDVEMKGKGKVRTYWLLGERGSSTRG

**Q.** For COCOc1ccc(Br)cc1C(=O)C=Cc1ccc2c(c1)OCO2, which Potency [1] is on record?
**A.** inactive

**Q.** For CC(C)=CCCC(C)=CCN1C(=O)[C@@]2(CC(C)=CC[C@@H](C)O2)c2c(Br)cccc21, which Potency [1] is on record?
**A.** inactive

**Q.** With COC(=O)C1=C(C)N(Cc2ccccc2)C(=NCC(C)C)NC1c1cccc(C(F)(F)F)c1 (stereo not given) as the molecule, how does the Potency [1] read?
**A.** inactive

**Q.** Which Potency [1] does the source give for CC1=CC[C@@H](COc2ccccc2)O[C@@]2(C1)C(=O)N(Cc1ccc(Br)cc1)c1cccc(Br)c12 here?
**A.** inactive

**Q.** For C=CCC12C=C(OC)C(=O)C(C1=O)C(c1ccc(OC)cc1)C2C (stereo not given), which Potency [1] is on record?
**A.** inactive

**Q.** Which Potency [1] does the source give for Cc1cc(C)cc(-c2cc3c(c(-c4c(O)c(-c5cc(C)cc(C)c5)cc5c4CCCC5)c2O)CCCC3)c1 here?
**A.** inactive

**Q.** Which results are given for CC(=O)OC[C@H]1O[C@H](CCON=C(C)CCN2CCCc3nc(C)c(C)cc32)C=C[C@H]1OC(C)=O?
**A.** Potency [2]: inactive; Potency [3]: inactive; Potency [1]: inactive

**Q.** What does the source list for COc1cc2c(c(OC)c1OC)C1(c3ccccc3)CCCCCC1[C@@H]2NC(=O)C(F)(F)F (stereo not given in full)?
**A.** Potency [2]: inactive; Potency [3]: inactive; Potency [4]: inactive; Potency [1]: inactive

**Q.** For COc1ccc([C@]23Cc4ccccc4[C@H](O2)C2=C(CC4(CCCCC4)OC2=O)O3)cc1, which Potency [1] is on record?
**A.** inactive

**Q.** Which results are given for CCCCc1cc2c(cn1)=C(OC(=O)c1cccs1)C(C)(OC(=O)CC)C(=O)C=2 (stereo not given)?
**A.** Potency [2]: 1.89 µM (active); activity, negative = inhibition [2]: 1.64% [at 1.12 µM] (inactive); Potency [3]: 1.69 µM (active); Potency [4]: 1.69 µM (active); Potency [5]: 1.9 µM (active); Potency [6]: inactive; Potency [1]: inactive

**Q.** For O=C1C2=C(C(=O)c3ccccc31)[C@H]1O[C@](CCCCN3C(=O)c4ccccc4C3=O)(Cc3c1ccc1ccccc31)O2, which Potency [2] is on record?
**A.** 1.5 µM (active)

**Q.** And the Potency [3]?
**A.** 1.69 µM (active)

**Q.** And the Potency [4]?
**A.** 0.953 µM (active)

**Q.** And the Potency [1]?
**A.** inactive
